Our source for the viability values is PubChem BioAssay.

Values without a mark were called inactive. Activity calls are given as the source filed them.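 How the source made its calls: active means normalized viability below 100% at a tested concentration; inactive means the rest.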

One test in a line: ovarian cancer cell viability with rucaparib, profiling panel, oncology-focused library, rucaparib conditional (AID 1508598). The following applies: patient-derived ovarian cancer cells, CellTiter-Glo viability, 144 h; at 0.00122 µM; OCI-C5x cells; without rucaparib; active compounds read low. In general terms: ATP-based viability assays read luminescence as a measure of living cells.
Take `CNC(=O)c1cc(Oc2ccc(NC(=O)Nc3ccc(Cl)c(C(F)(F)F)c3)c(F)c2)ccn1`: the viability is 90.8% (active).
On the same count and under the same terms, next, `O=C(CCCCCCC(=O)Nc1ccc([C@H]2O[C@@H](CSc3nc(-c4ccccc4)c(-c4ccccc4)o3)C[C@@H](c3ccc(CO)cc3)O2)cc1)NO`: 131%; `CNC(=O)c1cc(COc2nnc(Nc3ccc(Cl)cc3)c3ccoc23)ccn1`: 117%.
On to `CS(=O)(=O)N1CCc2c(-c3cnc(N)nc3)nc(N3CCOCC3)nc21`, for which the viability is 117%.
On to `Nc1ccn([C@@H]2O[C@H](CO)[C@@H](O)C2(F)F)c(=O)n1`, for which the viability is 93.9% (active).

The same test, now with this note: patient-derived ovarian cancer cells, CellTiter-Glo viability, 144 h; at 0.00122 µM; OCI-P5x cells; with rucaparib 20 µM; active compounds read low; 100% = cells with rucaparib alone.
Consider `CNC(=O)c1cc(Oc2ccc(NC(=O)Nc3ccc(Cl)c(C(F)(F)F)c3)c(F)c2)ccn1`, for which the viability is 109%.
Regarding `O=C(CCCCCCC(=O)Nc1ccc([C@H]2O[C@@H](CSc3nc(-c4ccccc4)c(-c4ccccc4)o3)C[C@@H](c3ccc(CO)cc3)O2)cc1)NO`, the viability was 90.6% (active).
As to `CNC(=O)c1cc(COc2nnc(Nc3ccc(Cl)cc3)c3ccoc23)ccn1`, the viability was 102%.
The same measure, in the same setting: next, `CS(=O)(=O)N1CCc2c(-c3cnc(N)nc3)nc(N3CCOCC3)nc21`: 115%.
On the same count and under the same terms, next, `Nc1ccn([C@@H]2O[C@H](CO)[C@@H](O)C2(F)F)c(=O)n1`: 55.8% (active).

Broadly, the viability is a read-out of living cells in per cent, often relative to untreated cells.
